tim10-1 inh = growth inhibitors of tim10-1 mutant yeast; S. cerevisiae tim10-1 ts strain growth, BacTiter-Glo, 24 h; inhibition, % at 20 µM; 330,000 compounds, 2.2% hits; AID 463190;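 active = inhibition of at least 40%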;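 also: mutant grown at 25 °C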
TIM10 inh = growth inhibitors of TIM10 yeast strain; S. cerevisiae TIM10 strain growth, BacTiter-Glo luminescence, 24 h; inhibition, % at 10 µM; 330,000 compounds, 1.4% hits;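 active = inhibition of 40% or more at the single tested concentration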;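 also: wild-type TIM10 isogenic control strain grown at permissive 25 °C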
NALP1 yeast inh = inhibitors of NALP1 inflammasome in yeast. S. cerevisiae NALP1/ASC/caspase-1 growth, X-gal OD620, 72 h. inhibition, % at 10 µM. 280,000 compounds, 0.61% hits; in the data active = inhibition mostly above about 24%, no sharp cut-off; inactive = mostly below about 32%
tim23-1 inh = inhibits growth of tim23-1 mutant yeast; 330,000 compounds, 1.3% hits; S. cerevisiae tim23-1 growth, BacTiter-Glo luminescence, 24 h; inhibition, % at 20 µM;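 active = growth inhibition of the mutant yeast at or above 50%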;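 also: temperature-sensitive mutant grown at 25 °C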
NALP3 yeast inh = inhibitors of NALP3 inflammasome in yeast; Yeast reconstituted NLRP3/ASC/caspase-1, beta-gal luminescence, 24 h; inhibition, % at 10 µM; 330,000 compounds, 0.39% hits; AID 2825;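 active = inhibition of 50% or more; inactive = inhibition below 50%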
tim10-1 conf = tim10-1 yeast growth inhibition, confirmed | shares compounds with tim10-1 inh | 7,400 compounds, 56% hits | S. cerevisiae tim10-1 ts strain growth, BacTiter-Glo, 24 h | inhibition, % at 20 µM;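 active = inhibition of yeast growth at or above a set limit in either of two repeat tests at 20 µM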;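 also: tim10-1 mutant grown at permissive 25 °C to find synthetic lethal compounds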
Numbers stand for hits; - = inactive; . = no result shown. Most compounds without a hit are left out; they make up all but 4.1% or so of the library.

SMILES	tim10-1 inh	TIM10 inh	NALP1 yeast inh	tim23-1 inh	NALP3 yeast inh	tim10-1 conf
CCOc1ncccc1C(=O)Nc1cc2c(cc1Br)OCCO2	-	-	.	-	-	.
CCOc1cccc(-c2nn3c(-c4ccco4)nnc3s2)c1	42	-	-	-	-	-
CCOc1cc(C2C(C#N)=C(N)OC(C)=C2C(C)=O)c(Br)c(Br)c1OC(C)C (stereo not given)	45.5	-	-	-	-	-
O=C(NC1CCCCCC1)c1ccc[nH]c1=S	43.6	-	-	-	-	-
Cc1csc(NC(=O)CCn2c(=O)oc3ccc(Cl)cc32)n1	43	-	-	-	-	-
CC1=C(C(=O)OCC2CCCO2)C(c2cccc(O)c2)NC(=O)N1 (stereo not given)	-	-	-	-	-	.
COc1cccc(NC(=S)N/N=C2\CC3CCC2(C)C3(C)C)c1 (stereo not given)	41	-	-	-	-	31
CC1CCN(S(=O)(=O)c2cccc(C(=O)Nc3nccs3)c2)CC1	48	-	-	-	-	35
CCSc1ccc2nnc(-c3cccc(F)c3)n2n1	40	-	-	-	-	34
O=C(Cc1ccc(Cl)cc1)Nc1ccc(Br)cn1	41	-	-	-	-	-
Cc1sc2ncnc(Sc3ccccc3C(=O)Nc3ccccc3Cl)c2c1C	43	-	-	-	-	-
COc1cccc(-c2noc(N)c2C#N)c1	52	-	-	-	-	44
Cc1ccc(N2C(=O)C3C4C=CC(CNC(=S)Nc5cccc(Cl)c5)(O4)C3C2=O)cc1 (stereo not given)	43.6	-	-	-	-	49.5
COc1cccc(N=Nc2c(C)[nH]n(-c3ccccc3)c2=O)c1	-	-	-	-	-	.
COc1ccc(C2(C)NC(=O)N(CC(=O)NCc3ccccc3)C2=O)cc1OC (stereo not given)	-	-	-	-	-	.
O=C1C2Sc3[nH]c(=O)sc3C(c3ccccc3)C2C(=O)N1c1ccc(Cl)cc1 (stereo not given)	42	-	-	-	-	-
O=C(/C=C(/c1ccc(Cl)cc1)n1cncn1)c1ccccc1	43	-	-	-	-	31
COC(=O)c1[nH]c2ccc(Br)cc2c1NC(=O)CN1CCCc2ccccc21	46	-	-	-	-	34
CSc1ccccc1C(=O)Nc1nc2ccccc2[nH]1	-	-	-	-	-	.
O=C(CSc1nnc(CCc2ccccc2)n1-c1ccc(Cl)cc1)NCc1ccccc1	43	-	-	-	-	-
CC(C)N1CCC(N2CCN(Cc3cc4c(cc3Cl)OCO4)CC2CCO)CC1 (stereo not given)	-	-	-	-	-	.
Cc1cccc2c1nc(-c1ccccc1)n1cnnc21	40	-	-	-	-	-
O=C(CNC(=O)c1ccc(Cl)cc1Cl)OCC(=O)N1CCCC1=O	-	-	.	-	-	.
Cc1ccccc1-n1c(SCC(=O)Nc2ccccc2Cl)nc2n[nH]c(C)c2c1=N	41.6	-	-	-	-	-
Fc1ccc(C(c2nnnn2C2CCCC2)N(Cc2ccco2)CC2CCCO2)cc1 (stereo not given)	52	-	-	-	-	42
SMILES	tim10-1 inh	TIM10 inh	NALP1 yeast inh	tim23-1 inh	NALP3 yeast inh	tim10-1 conf
O=C(Nc1nccs1)c1ccc(S(=O)(=O)c2ccccc2)cc1	-	-	-	-	-	.
CCOC(=O)C1CCCN(C2CC(=O)N(c3cccc(C(F)(F)F)c3)C2=O)C1 (stereo not given)	56	-	59	-	-	42
C=CCOc1ccc(C(=O)Nc2ncn[nH]2)cc1	-	-	-	-	-	.
O=C(/C=C/c1ccc(OC2CSC2)cc1)c1ccccc1	44	-	-	-	-	33
CC(C)(C)Nc1nc2ccc([N+](=O)[O-])cc2o1	-	-	.	-	-	.
Cc1ccc(F)c([C@H]2C3C=CCC(c4ccccc4)C3C(=O)N2Cc2ccccc2)c1 (stereo not given in full)	44	-	-	-	-	31
Cc1cc(NN)nc(NS(=O)(=O)c2ccccc2Cl)n1	-	-	-	-	-	.
Clc1ccccc1CN(Cc1ccccc1)c1ncnc2nc[nH]c12	41	-	.	-	-	-
O=c1c2ccccc2oc2nc(-c3cccs3)n(CCc3ccccc3)c(=O)c12	-	-	-	-	-	.
O=C(NC(c1cccnc1)C(F)(F)F)c1cc(COc2ccc3c(c2)CCCC3)on1 (stereo not given)	42	-	-	-	-	-
CC(=O)N1CCN(CCS(=O)(=O)c2ccc(Br)cc2)CC1	-	-	.	-	-	.
CC(C)COC(=O)n1c(=O)oc2cc(S(=O)(=O)N3CCCCC3)ccc21	41	-	-	-	-	38
Cc1ccc(-n2nc(C)c(/C=N/n3c(C)n[nH]c3=S)c2Cl)cc1	-	-	-	-	-	.
O=S(=O)(Cc1cc(NCc2ccccc2)nc(-c2ccccn2)n1)c1ccccc1	-	-	-	-	-	.
CCn1ccc(C(=O)Nc2ncc(C)s2)n1	-	-	-	-	-	.
CC1CN(S(=O)(=O)c2ccc(F)cc2)C(C)N1C(=O)N1CCOCC1 (stereo not given)	-	-	-	-	-	.
COC(=O)C(Cc1ccccc1)NC(=O)CCc1c[nH]c2ccccc12 (stereo not given)	-	-	-	-	-	.
CCOC(=O)c1c(N)sc2c(NC(C)=O)cccc12	-	-	-	-	-	.
O=C(Nc1ccc(Nc2ccccc2)cc1)c1ccc(Cl)cc1Cl	-	-	.	-	-	.
COc1ccc(N(C)C(=O)Cc2c(C(=O)O)n(C)c3ccccc23)c(OC)c1	-	-	-	-	-	.
COc1ccccc1-c1cc(-c2cc(Cl)ccc2O)n[nH]1	-	-	-	-	-	.
NC(=S)n1[nH]c(-c2ccc([N+](=O)[O-])cc2)c(N=Nc2cccc(Cl)c2)c1=O	41.4	-	-	-	-	42.9
O=[N+]([O-])c1ccccc1N/N=C/c1c[nH]c2ccccc12	69	-	-	-	-	57
C/C(=N\NC(=S)NCc1ccccc1)c1ccco1	-	-	-	-	-	.
O=C(CCl)N1CCN(S(=O)(=O)c2ccc3ccccc3c2)CC1	40	-	-	-	-	33
CCOC(=O)c1c(N2C(=O)C3CC(C)=C(C)CC3C2=O)sc(C)c1C (stereo not given)	40	-	-	-	-	-
CCCCCCCCCS(=O)(=O)N/N=C/c1cccc([N+](=O)[O-])c1	42.3	-	-	-	-	-
COC(=O)C1(Cc2cc(-c3ccccc3)no2)CCN(C(=O)OC(C)(C)C)CC1	43.2	-	-	-	-	34.4
Cc1cc(Cl)ccc1Oc1ccccc1C(=O)CC#N	52	-	-	-	-	38

Compound activity: PubChem, Sanford-Burnham Center for Chemical Genomics
